An excerpt weighted towards active compounds, which were near 2.5% of everything screened.
POLB inh – qHTS Assay for Inhibitors of DNA Polymerase Beta | hit rate 1.3% among 340,000 | AID 485314, 2010 | Potency, µM (highest dose often 114 µM), usual class: inhibitors | P06746 | Pol beta primer extension/strand displacement, fluorescence kinetic
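Kinetic readout of DNA synthesis with strand displacement by Pol beta. Compound and 10 nM enzyme sit 15 min at room temperature; 50 nM substrate starts the reaction, read immediately and at 10 min.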
L3MBTL1 inh – qHTS Assay for the Inhibitors of L3MBTL1; Potency, µM (series often up to 57.1 µM), hits mostly inhibitors; hit rate 0.66% among 230,000; AlphaScreen L3MBTL1–H3K9me1 peptide binding; note: nearly all actives have a fitted effect of over 60% in size
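Read-out is AlphaScreen signal from streptavidin donor and nickel chelate acceptor beads (10 ug/mL final each) bridging L3MBTL1 (50 nM) and biotinylated K9-monomethylated H3(1-15) peptide (75 nM), after 30 min compound exposure at room temperature.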
Pol eta inh-1 – qHTS for Inhibitors of Polymerase Eta | DNA polymerase eta (Homo sapiens), Q9Y253 | recombinant Pol eta, fluorescent DNA replication assay | Potency, µM (titrated, usually from 114 µM), most hits filed as inhibitors | hit rate 1.2% among 390,000
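Fluorescent replication assay: 50 nM final substrate added after a 15 min room-temperature compound preincubation with 10 nM enzyme. Signal taken at 0 min and again at 10 min.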
Pol kappa inh-1 – qHTS for Inhibitors of Polymerase Kappa | purified Pol kappa, fluorescent DNA synthesis assay, 10 min | Potency, µM (titrated, usually from 107 µM), hits mostly inhibitors | hit rate 0.53% among 400,000 | AID 588579, 2011
Target sequence (Q9UBT6 whole entry, looked up): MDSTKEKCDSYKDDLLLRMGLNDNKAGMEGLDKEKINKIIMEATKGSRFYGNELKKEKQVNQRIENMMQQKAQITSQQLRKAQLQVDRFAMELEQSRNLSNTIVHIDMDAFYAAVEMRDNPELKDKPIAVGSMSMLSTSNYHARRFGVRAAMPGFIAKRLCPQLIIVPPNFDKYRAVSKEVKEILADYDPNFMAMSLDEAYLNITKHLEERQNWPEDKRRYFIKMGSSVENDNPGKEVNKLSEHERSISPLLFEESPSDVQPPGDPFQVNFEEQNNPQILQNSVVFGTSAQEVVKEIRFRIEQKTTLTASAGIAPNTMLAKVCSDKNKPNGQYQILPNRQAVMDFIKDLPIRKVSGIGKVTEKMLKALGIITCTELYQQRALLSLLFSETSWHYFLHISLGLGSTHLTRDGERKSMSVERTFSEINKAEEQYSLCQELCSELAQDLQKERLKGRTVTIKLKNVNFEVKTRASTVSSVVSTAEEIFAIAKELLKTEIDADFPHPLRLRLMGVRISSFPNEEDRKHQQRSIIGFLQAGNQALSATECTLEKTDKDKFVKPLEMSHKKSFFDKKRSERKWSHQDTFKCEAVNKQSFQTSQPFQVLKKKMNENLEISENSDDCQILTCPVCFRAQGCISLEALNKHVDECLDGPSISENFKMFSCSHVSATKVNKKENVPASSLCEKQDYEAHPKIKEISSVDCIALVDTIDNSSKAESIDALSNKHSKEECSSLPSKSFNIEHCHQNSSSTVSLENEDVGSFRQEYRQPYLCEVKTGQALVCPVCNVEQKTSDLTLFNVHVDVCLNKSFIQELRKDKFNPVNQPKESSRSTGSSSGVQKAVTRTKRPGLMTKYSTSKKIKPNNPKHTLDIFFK
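10 nM Pol kappa was preincubated with compounds for 15 min at room temperature. Reaction started with 50 nM (final) substrate. Fluorescence read kinetically at 0 and 10 min.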
APE1 inh – qHTS Assay for Inhibitors of the Human Apurinic/apyrimidinic Endonuclease 1 (APE1); recombinant APE1, TAMRA/BHQ-2 abasic DNA cleavage fluorescence; DNA repair nuclease/redox regulator APEX1 (Homo sapiens), P27695; Potency, µM (titrated, usually from 65.8 µM), actives largely listed as inhibitors; hit rate 0.35% among 350,000; note: nearly all actives have a fitted effect of over 55% in size
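Measures dequenching upon AP-site incision of a 5'-TAMRA/3'-BHQ-2 THF-containing duplex, 50 nM; human APE1 0.75 nM after 15 min room-temperature exposure to compound; kinetic three-point read at one-minute spacing.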
POLI inh – qHTS for Inhibitors of Polymerase Iota. AID 588590, 2011. Potency, µM (doses to about 115 µM), most hits filed as inhibitors. Pol iota fluorescent replication assay, 10 min. DNA polymerase iota (Homo sapiens), Q9UNA4. hit rate 1% among 390,000
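Pol iota at 10 nM preincubated 15 min with compounds at room temperature; reaction started with fluorescent substrate, 50 nM final. Fluorescence read kinetically at 0 and 10 min; buffer-only wells as negative control.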
BAZ2B inh – qHTS Assay for Inhibitors of BAZ2B: Hit Validation; AlphaScreen BAZ2B / biotin-H3K14Ac peptide displacement; hit rate 100% among 25; shares compounds with Pol kappa inh-1; Potency, µM, hits mostly inhibitors; calls by dose curve
BAZ2B bead ctr – qHTS Assay for Inhibitors of BAZ2B: Hit Validation in AlphaScreen Counterscreen; AlphaScreen biotin-His6 peptide bead counterscreen, signal decrease; Potency, µM (doses to about 57.1 µM), hits mostly inhibitors; AID 588859, 2011; 25 tested, under 10 active; shares compounds with Pol kappa inh-1;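 active = clear concentration-dependent signal drop in the bead assay lacking the target, so a primary-screen artifact; inconclusive = weak, partial or single-dose response; inactive = no response, so a real primary hit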
PGK validate – qHTS for inhibitors of Phosphogylcerate Kinase: Hit Validation Screen; shares compounds with Pol kappa inh-1; TbPGK coupled GAPDH assay, Kinase-Glo luminescence; Potency, µM (doses to about 57.5 µM), hits mostly inhibitors; hit rate 79% among 500; note: nearly all actives have a fitted effect of over 65% in size
POLI cherry-pick – qHTS for Inhibitors of Polymerase Iota: Confirmatory Assay for Cherry-picked Compounds. shares compounds with Pol kappa inh-1. hit rate 77% among 1,500. AID 720496, 2013. Pol iota primer extension, TAMRA/BHQ fluorescence. Potency, µM, actives largely listed as inhibitors
Pol kappa inh-2 – qHTS for Inhibitors of Polymerase Kappa: Confirmatory Assay for Cherry-picked Compounds; shares compounds with Pol eta inh-1; purified Pol-kappa, fluorescent strand-displacement substrate; Potency, µM, usual class: inhibitors; hit rate 76% among 920; AID 720501, 2013
Pol eta inh-2 – qHTS for Inhibitors of Polymerase Eta: Confirmatory Assay for Cherry-picked Compounds | hit rate 64% among 2,600 | shares compounds with Pol eta inh-1 | Pol eta primer extension, TAMRA/BHQ fluorescence, 10 min | Potency, µM, actives largely listed as inhibitors
Of the large screens only hits and unclear results are named; the others gave an inactive call (follow-up assays come after a bar, where shown). Unless noted, calls come from the whole dose curve; as a rule, active = well fitted curve in the direction sought with a large enough effect; inconclusive = small, poorly fitted or top-dose-only effect, or another doubt; inactive = no such curve, though single readings can be large; an effect the other way counts as inactive or inconclusive.

CCC#N	none (no result: POLB inh, L3MBTL1 inh, Pol eta inh-1, Pol kappa inh-1, POLI inh)
ClC(Cl)Br	none (no result: POLB inh, L3MBTL1 inh, Pol eta inh-1, Pol kappa inh-1, POLI inh)
CCOC(=O)C1=C(C)N=c2s/c(=C\c3ccc(OCC(=O)O)cc3)c(=O)n2C1c1ccc(Cl)cc1 (configuration not stated)	POLB inh 22µM, L3MBTL1 inh inconclusive, Pol eta inh-1 inconclusive, Pol kappa inh-1 50µM, APE1 inh 11µM, POLI inh inconclusive | BAZ2B inh 14 | BAZ2B bead ctr inactive | PGK validate 4.6µM | POLI cherry-pick 21
ClC(Cl)C(Cl)Cl	none (no result: POLB inh, L3MBTL1 inh, Pol eta inh-1, Pol kappa inh-1, POLI inh)
O=C1NC(=S)N(c2ccc(F)cc2)C(=O)/C1=C\c1ccoc1	POLB inh 2.2µM, Pol eta inh-1 1µM, Pol kappa inh-1 1µM, APE1 inh inconclusive, POLI inh inconclusive (no result: L3MBTL1 inh) | PGK validate 0.23µM
COC1C(O)C(C)OC(OC2C(Oc3cccc4c(O)c5c(=O)oc6ccc(C)c7c(=O)oc(c34)c5c67)OC(C)C(O)C2O)C1O (configuration not stated)	Pol eta inh-1 10µM, Pol kappa inh-1 inconclusive, POLI inh inconclusive (no result: POLB inh, L3MBTL1 inh, APE1 inh) | POLI cherry-pick 21 | Pol kappa inh-2 4.2 | Pol eta inh-2 43
Cc1ccc(CNc2cc(C)nc3nc(-c4ccc(C)cc4)nn23)cc1	POLI inh inconclusive (no result: L3MBTL1 inh, APE1 inh)
CCCCOCCOP(=O)(OCCOCCCC)OCCOCCCC	none (no result: POLB inh, L3MBTL1 inh, Pol eta inh-1, Pol kappa inh-1, POLI inh)
CCOC(=O)CCCc1sc(N)nc1-c1[nH]c(=O)[nH]c1C	Pol eta inh-1 inconclusive, Pol kappa inh-1 inconclusive, POLI inh inconclusive | BAZ2B inh 10 | BAZ2B bead ctr inconclusive
COCCN(Cc1cc2cc3c(cc2nc1Cl)OCO3)C(=O)c1ccc(C)cc1	L3MBTL1 inh 28µM | BAZ2B inh 11 | BAZ2B bead ctr inconclusive
CCOc1ccc(NS(=O)(=O)c2ccc(Cl)c(N=Nc3c(O)[nH]c(=S)[nH]c3=O)c2)cc1Br	Pol eta inh-1 20µM (no result: POLB inh, L3MBTL1 inh, Pol kappa inh-1, APE1 inh, POLI inh) | PGK validate 15µM
O=C(O)c1ccccc1NS(=O)(=O)c1cccc(N=Nc2c(O)[nH]c(=S)[nH]c2=O)c1	POLI inh inconclusive (no result: POLB inh)
Cc1nc(N2CCCCC2)c2ccsc2n1	APE1 inh inconclusive (no result: L3MBTL1 inh) | BAZ2B inh 10 | BAZ2B bead ctr inconclusive
COc1cccc(OC)c1-c1nn2c(-c3n[nH]c4c3CCC4)nnc2s1	Pol kappa inh-1 79µM, POLI inh 5µM (no result: POLB inh, L3MBTL1 inh, Pol eta inh-1, APE1 inh) | POLI cherry-pick inconclusive | Pol eta inh-2 inconclusive

Compound activity deposited in PubChem BioAssay by National Center for Advancing Translational Sciences (NCATS).
